Measurements reported in PMC6212790, “How bacterial xenogeneic silencer rok distinguishes foreign from self DNA in its resident genome”.
In all, about 33,000 sequences were measured (“e-score”: median about -0.038, highest 2% from about 0.33 on). What follows is part of a selection rich in the highest values, with near analogues and random picks from the rest.

Target: T1, GST-Rok-C97-191 (Bacillus subtilis subsp. subtilis str. …, UniProt O34857 97-191)
T1 sequence: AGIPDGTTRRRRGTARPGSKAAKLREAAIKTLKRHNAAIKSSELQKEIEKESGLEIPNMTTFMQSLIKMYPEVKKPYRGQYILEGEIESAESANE
Assay: protein binding microarray; Rok is a gene silencer of Bacillus subtilis; high values mean tight binding
Details: protein: recombinant; tags: GST (pTH5325, pDEST15-Magic modified); dsDNA, one strand shown
Method in brief: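 Every oligonucleotide joins a 25-mer constant primer to a 35-mer variable part drawn from a de Bruijn sequence of order 10, so each non-palindromic 8-mer appears at least 32 times and each palindromic 8-mer 16 times. The preference for every 8-mer is reported as a unitless, rank-based enrichment score (E-score). This score spans 0.5 for the most favored 8-mer to −0.5 for the most disfavored.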

Compared with CGTAAATA, CCTGAAAC is lower in binding signal: 0.254 E-score for the first, -0.0142 E-score for the second.

First: TATAAAGA
Second: TAAAGTCA
The binding signal of the first is lower: -0.131 E-score for the first, -0.0164 E-score for the second.

Compared with AAATGCCC, ACTACGCA is lower in binding signal: 0.00515 E-score for the first, -0.0187 E-score for the second.

Going from CAGTGTAC to AGTCAGCA, the binding signal falls from 0.0867 E-score to -0.0559 E-score.

Compared with AACAACAA, GACAACTA is higher in binding signal: 0.1 E-score for the first, 0.295 E-score for the second.

Compared with TACAACTA, GACAACAA is lower in binding signal: 0.338 E-score for the first, -0.114 E-score for the second.

First: AACAACTA
Second: TACAACAA
The binding signal of the first is lower: 0.266 E-score for the first, 0.353 E-score for the second.

Going from CCAGTTCG to ACCAGTAG, the binding signal rises from -0.177 E-score to 0.259 E-score.

First: GTCATCAA
Second: CTGGGAAA
The binding signal of the first is higher: -0.132 E-score for the first, -0.136 E-score for the second.

First: GCTGCTAC
Second: ACTAAGCA
The binding signal of the first is higher: 0.0824 E-score for the first, 0.0291 E-score for the second.

First: ACAACCGG
Second: GCTCGAGC
The binding signal of the first is higher: -0.0576 E-score for the first, -0.176 E-score for the second.

First: CATTTGCA
Second: ATCTTCAT
The binding signal of the first is lower: 0.157 E-score for the first, 0.204 E-score for the second.

First: AAACCTTC
Second: CCGGACAA
The binding signal of the first is higher: 0.0022 E-score for the first, -0.145 E-score for the second.

First: CCACTCTC
Second: CACTTATA
The binding signal of the first is lower: -0.129 E-score for the first, 0.281 E-score for the second.

Compared with TACTTCTA, AACTTATC is lower in binding signal: 0.374 E-score for the first, 0.168 E-score for the second.

First: GACTTCTA
Second: TACTTACA
The binding signal of the first is lower: 0.111 E-score for the first, 0.31 E-score for the second.

Going from AACTTCTA to TACTTATA, the binding signal rises from 0.246 E-score to 0.331 E-score.

First: GACTTATA
Second: AACTTATA
The binding signal of the first is lower: 0.279 E-score for the first, 0.345 E-score for the second.

GAATGTTA and CAGCAAGA are the same in binding signal: 0.159 E-score for the first, 0.159 E-score for the second.

Going from CCGATATC to GAGTGTAA, the binding signal rises from 0.0718 E-score to 0.0764 E-score.

Going from ACCATTGG to GATCTACA, the binding signal rises from -0.182 E-score to 0.29 E-score.

First: AAGCTACC
Second: CAGCTACA
The binding signal of the first is higher: 0.362 E-score for the first, 0.0422 E-score for the second.

Compared with AAGCTACT, GAGCTACA is lower in binding signal: 0.195 E-score for the first, 0.151 E-score for the second.

Compared with AGTCTACA, CATCTACA is higher in binding signal: 0.0463 E-score for the first, 0.0976 E-score for the second.

First: AATCTACA
Second: TATCTACA
The binding signal of the first is higher: 0.365 E-score for the first, 0.361 E-score for the second.

Compared with ACTCTACA, AAGCTACG is lower in binding signal: 0.108 E-score for the first, 0.0766 E-score for the second.

Compared with TAGCTACA, TAGCACTA is lower in binding signal: 0.353 E-score for the first, 0.191 E-score for the second.

Compared with GCGAGTTA, ACCAGGCG is lower in binding signal: 0.0475 E-score for the first, -0.1 E-score for the second.

Compared with AATGGCGG, TCCGGAGA is higher in binding signal: -0.112 E-score for the first, -0.0285 E-score for the second.

First: GACAGGCA
Second: CACATGCA
The binding signal of the first is lower: -0.106 E-score for the first, 0.206 E-score for the second.

Going from GCTTTCTA to CGTTTCTA, the binding signal rises from 0.319 E-score to 0.369 E-score.

Compared with GTTTTCTA, CGTTTCGA is lower in binding signal: 0.256 E-score for the first, -0.111 E-score for the second.

Compared with GGTTTCTA, CGTTTCTC is lower in binding signal: 0.353 E-score for the first, -0.0794 E-score for the second.

Compared with AGTTTCTG, AGTTTCTA is higher in binding signal: 0.0882 E-score for the first, 0.389 E-score for the second.

First: AGTTTCTC
Second: GGCGACAC
The binding signal of the first is higher: 0.244 E-score for the first, -0.0519 E-score for the second.

First: GATAGACC
Second: AGAGAAGG
The binding signal of the first is higher: 0.022 E-score for the first, -0.195 E-score for the second.

Compared with CTAGTACC, GCGATATA is higher in binding signal: 0.244 E-score for the first, 0.282 E-score for the second.

Compared with GATATATC, GTGATATA is lower in binding signal: 0.403 E-score for the first, 0.245 E-score for the second.

Going from GATATATA to GAGATATC, the binding signal falls from 0.358 E-score to 0.182 E-score.

First: ATGGGGCC
Second: ACTAGCAT
The binding signal of the first is lower: -0.169 E-score for the first, 0.142 E-score for the second.

First: TGGTCTAA
Second: GAGTGAAC
The binding signal of the first is higher: 0.0359 E-score for the first, 0.0307 E-score for the second.

Going from CGACGACC to AAGCGGGG, the binding signal rises from -0.148 E-score to -0.141 E-score.

First: AAGTAGGA
Second: AAGTAGAG
The binding signal of the first is lower: 0.0873 E-score for the first, 0.0923 E-score for the second.

Going from AAGTAGAA to AAGTAGAC, the binding signal falls from 0.363 E-score to 0.021 E-score.

First: TAGTAGGA
Second: TAGTAGAA
The binding signal of the first is lower: 0.252 E-score for the first, 0.433 E-score for the second.

Compared with GAGTAGAA, CAGTAGAG is lower in binding signal: 0.279 E-score for the first, 0.0442 E-score for the second.

First: AAGTAGAT
Second: CAGTAGAA
The binding signal of the first is lower: 0.407 E-score for the first, 0.426 E-score for the second.

Compared with AAGTAGCA, TAGTAGCA is higher in binding signal: 0.259 E-score for the first, 0.316 E-score for the second.

Compared with GGTTATTA, GGCGGTAC is lower in binding signal: 0.0524 E-score for the first, -0.0765 E-score for the second.

First: ACCGCTCG
Second: ATGTCGCC
The binding signal of the first is higher: -0.0635 E-score for the first, -0.0714 E-score for the second.

Compared with TGCTGGAA, CCATTAAA is lower in binding signal: -0.107 E-score for the first, -0.149 E-score for the second.

First: CTATTTTA
Second: GTATTTTA
The binding signal of the first is lower: 0.302 E-score for the first, 0.376 E-score for the second.

Going from ATATTTTG to GTATTTGA, the binding signal falls from 0.237 E-score to 0.0326 E-score.

Going from GTATTTAA to ATATTTTA, the binding signal rises from 0.273 E-score to 0.384 E-score.

Going from CTAGCCGC to TGCGGCAA, the binding signal rises from -0.192 E-score to 0.0751 E-score.

Going from AGTTCTAG to ATTTCTAG, the binding signal rises from 0.236 E-score to 0.366 E-score.

First: ATTTCTAC
Second: ATTTCTTC
The binding signal of the first is higher: 0.353 E-score for the first, 0.204 E-score for the second.

Compared with GTTTCTAA, ATTTCTAA is higher in binding signal: -0.0431 E-score for the first, 0.357 E-score for the second.

Compared with ACTTCTAC, CTTTCTAA is lower in binding signal: 0.231 E-score for the first, 0.1 E-score for the second.

Going from CTTTCTAC to ATTTCTGG, the binding signal falls from 0.447 E-score to 0.0299 E-score.

Going from CTTTCTTC to ATTTCTCA, the binding signal rises from 0.0829 E-score to 0.126 E-score.

Going from CCAGGTAG to GAACCGAA, the binding signal falls from 0.0315 E-score to 0.00912 E-score.

Compared with CAAGCTAG, ATCCCGTC is lower in binding signal: 0.137 E-score for the first, -0.181 E-score for the second.

Compared with GTGGTAGA, ATGGTATC is lower in binding signal: 0.433 E-score for the first, 0.0289 E-score for the second.

Compared with ATGGTAAA, GTGGTAAA is lower in binding signal: 0.23 E-score for the first, 0.21 E-score for the second.

First: CTGGTAGA
Second: ATGGTAGA
The binding signal of the first is lower: 0.324 E-score for the first, 0.448 E-score for the second.

Compared with CTGGTAGC, CTGGTATA is higher in binding signal: -0.00597 E-score for the first, 0.205 E-score for the second.

Compared with ATGGTATA, ATGGTACA is lower in binding signal: 0.353 E-score for the first, 0.199 E-score for the second.

Going from ATGGTAGC to ATGGTAGG, the binding signal falls from 0.35 E-score to 0.278 E-score.

First: AACATCCG
Second: AACCGGTT
The binding signal of the first is lower: 0.0335 E-score for the first, 0.0733 E-score for the second.

Going from AGTAGCAA to ACCTCTCG, the binding signal falls from 0.277 E-score to 0.00338 E-score.

Going from CGAAACAA to CAAGCTGC, the binding signal falls from 0.0284 E-score to -0.171 E-score.

First: AGCGACCT
Second: CACGATGA
The binding signal of the first is higher: 0.06 E-score for the first, -0.103 E-score for the second.

Going from GGGAAGGA to AAAGATTA, the binding signal rises from -0.18 E-score to 0.212 E-score.

Compared with CTAGATTC, ACAGATTA is lower in binding signal: 0.166 E-score for the first, 0.0434 E-score for the second.

Compared with ATAGATTA, ATAGAAAC is lower in binding signal: 0.331 E-score for the first, 0.326 E-score for the second.

Going from ATAGAATC to ATAGATTC, the binding signal rises from 0.274 E-score to 0.34 E-score.

First: ATAGAATG
Second: ATAGATTG
The binding signal of the first is lower: 0.165 E-score for the first, 0.304 E-score for the second.

First: ATAGAAAT
Second: ATAGAAAA
The binding signal of the first is higher: 0.381 E-score for the first, 0.267 E-score for the second.

First: ATAGAATA
Second: AGAAGACA
The binding signal of the first is higher: 0.354 E-score for the first, 0.059 E-score for the second.

First: AACCTGCG
Second: CAAGGTAA
The binding signal of the first is lower: -0.0596 E-score for the first, 0.166 E-score for the second.

Going from CACAATGA to GTTAATGA, the binding signal rises from 0.00707 E-score to 0.082 E-score.

Going from GTCCCTGA to TCTGGGAA, the binding signal rises from -0.188 E-score to 0.0446 E-score.

Going from TACTGGCA to ACCTATGC, the binding signal falls from 0.0047 E-score to -0.0256 E-score.

Going from ATTGGGGA to GTAGATTA, the binding signal rises from -0.0754 E-score to 0.344 E-score.

First: GCAGATTA
Second: CTAGATTA
The binding signal of the first is lower: 0.028 E-score for the first, 0.312 E-score for the second.
